Source: PubChem BioAssay (NCATS)
Records with an inconclusive call do not appear. The source made the active and inactive calls. The call rests on the fitted dose curve; in most records, active means well fitted curve in the direction sought with a large enough effect; inconclusive means small, poorly fitted or top-dose-only effect, or another doubt; inactive means no such curve, though single readings can be large; an effect the other way counts as inactive or inconclusive.

Legend:
[1] = Quantitative High-Throughput drug screen in 47 multiple myeloma cell lines against the NCATS MIPE library collection: KHM11_PLB cell viability assay (AID 1918962); further: nearly all actives have a fitted effect of over 35% in size
Procedure, shortened: (§1)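 Inhibition of cell viability is measured here. Each line was plated at 500 cells per well, treated with MIPE 4.0 drugs, kept 48 hours at 37C, then assayed for ATP content by CellTiter-Glo luminescence.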

[2] = Quantitative High-Throughput drug screen in 47 multiple myeloma cell lines against the NCATS MIPE library collection: JIM3_ECACC cell viability assay (AID 1918963; further: nearly all actives have a fitted effect of over 35% in size)
Procedure, shortened: as §1

[3] = Quantitative High-Throughput drug screen in 47 multiple myeloma cell lines against the NCATS MIPE library collection: INA6_PLB cell viability assay (AID 1918965; further: nearly all actives have a fitted effect of over 55% in size)
Procedure, shortened: (§2)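 qHTS of the MIPE 4.0 collection: 500 myeloma cells/well, 48 h drug exposure at 37C in 5% CO2, then CellTiter-Glo for 5 min at room temperature before luminescence reading.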

[4] = Quantitative High-Throughput drug screen in 47 multiple myeloma cell lines against the NCATS MIPE library collection: Karpas25_ECACC cell viability assay (AID 1918968; further: nearly all actives have a fitted effect of over 35% in size)
Procedure, shortened: as §2

[5] = Quantitative High-Throughput drug screen in 47 multiple myeloma cell lines against the NCATS MIPE library collection: KMS12BM_JCRB cell viability assay (AID 1918971); further: nearly all actives have a fitted effect of over 35% in size
Procedure, shortened: (§3)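 Myeloma cells (500 per well) were exposed to MIPE 4.0 compounds by pin transfer and incubated 48 hours at 37C, 5% CO2. Viability was read as ATP by CellTiter-Glo luminescence, normalised to DMSO (100%) and media-only (0%) wells.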

[6] = Quantitative High-Throughput drug screen in 47 multiple myeloma cell lines against the NCATS MIPE library collection: KMS12PE_JCRB cell viability assay (AID 1918972); further: nearly all actives have a fitted effect of over 30% in size; on viability: series mostly up to about 46 µM
Procedure, shortened: as §2

[7] = Quantitative High-Throughput drug screen in 47 multiple myeloma cell lines against the NCATS MIPE library collection: MMM1_PLB cell viability assay (AID 1918976); further: nearly all actives have a fitted effect of over 35% in size
Procedure, shortened: (§4)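 Viability after 48 h drug exposure was measured as ATP-dependent luminescence. Cells, 500 per well, sat at 37 °C under 5% CO2; DMSO wells set 100%, media-only wells 0%.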

[8] = Quantitative High-Throughput drug screen in 47 multiple myeloma cell lines against the NCATS MIPE library collection: OCIMY1_PLB cell viability assay (AID 1918979); further: nearly all actives have a fitted effect of over 35% in size; on viability: series mostly up to about 46 µM
Procedure, shortened: as §4

[9] = Quantitative High-Throughput drug screen in 47 multiple myeloma cell lines against the NCATS MIPE library collection: MM1S_ATCC cell viability assay (AID 1918980); further: nearly all actives have a fitted effect of over 45% in size
Procedure, shortened: as §4

[10] = Quantitative High-Throughput drug screen in 47 multiple myeloma cell lines against the NCATS MIPE library collection: JIM1_ECACC cell viability assay (AID 1918964)
Procedure, shortened: as §2

[11] = Quantitative High-Throughput drug screen in 47 multiple myeloma cell lines against the NCATS MIPE library collection: KMS20_JCRB cell viability assay (AID 1918973); further: nearly all actives have a fitted effect of over 45% in size
Procedure, shortened: as §2

[12] = Quantitative High-Throughput drug screen in 47 multiple myeloma cell lines against the NCATS MIPE library collection: H1112_PLB cell viability assay (AID 1918967; further: nearly all actives have a fitted effect of over 30% in size)
Procedure, shortened: as §2

[13] = Quantitative High-Throughput drug screen in 47 multiple myeloma cell lines against the NCATS MIPE library collection: KMS26_JCRB cell viability assay (AID 1918975); further: nearly all actives have a fitted effect of over 45% in size
Procedure, shortened: as §3

[14] = Quantitative High-Throughput drug screen in 47 multiple myeloma cell lines against the NCATS MIPE library collection: MOLP8_DSMZ cell viability assay (AID 1918977); further: nearly all actives have a fitted effect of over 45% in size
Procedure, shortened: as §4

[15] = Quantitative High-Throughput drug screen in 47 multiple myeloma cell lines against the NCATS MIPE library collection: NCIH929_DSMZ cell viability assay (AID 1918978); further: nearly all actives have a fitted effect of over 35% in size
Procedure, shortened: as §4

[16] = Quantitative High-Throughput drug screen in 47 multiple myeloma cell lines against the NCATS MIPE library collection: MM1R_ATCC cell viability assay (AID 1918981); further: nearly all actives have a fitted effect of over 35% in size
Procedure, shortened: as §4

[17] = Quantitative High-Throughput drug screen in 47 multiple myeloma cell lines against the NCATS MIPE library collection: LP1_DSMZ cell viability assay (AID 1918982); further: nearly all actives have a fitted effect of over 35% in size
Procedure, shortened: as §4

[18] = Quantitative High-Throughput drug screen in 47 multiple myeloma cell lines against the NCATS MIPE library collection: KMS27_JCRB cell viability assay (AID 1918970); further: nearly all actives have a fitted effect of over 30% in size
Procedure, shortened: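 Viability inhibition screen, 48 h compound exposure, luminescent ATP read-out.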

[19] = Quantitative High-Throughput drug screen in 47 multiple myeloma cell lines against the NCATS MIPE library collection: JJN3_DSMZ cell viability assay (AID 1918966; further: nearly all actives have a fitted effect of over 50% in size)
Procedure, shortened: as §2
Potency means the concentration at half of the fitted maximal effect.

Structure (SMILES)	Potency [1]	Potency [2]	Potency [3]	Potency [4]	Potency [5]	Potency [6]	Potency [7]	Potency [8]	Potency [9]	Potency [10]	Potency [11]	Potency [12]	Potency [13]	Potency [14]	Potency [15]	Potency [16]	Potency [17]	Potency [18]	Potency [19]
NC(=O)c1cccc(-c2cc(Nc3ccc(OC(F)(F)F)cc3)ncn2)c1	14.8 µM (active)	18.7 µM (active)	14.8 µM (active)	8.33 µM (active)	23.5 µM (active)	16.6 µM (active)	20.9 µM (active)	inactive	inactive										
COCCOC(=O)C1=C(C)NC2=C(C(=O)CC(c3ccccc3OC)C2)C1c1cccc(O)c1 (stereo unspecified)	11.8 µM (active)	20.9 µM (active)	1.66 µM (active)	13.2 µM (active)	10.5 µM (active)			inactive	16.6 µM (active)	9.35 µM (active)	4.18 µM (active)								
O=c1[nH]cnc2c1ncn2[C@H]1CC[C@@H](CO)O1	inactive	inactive				inactive		inactive	11.8 µM (active)	inactive		inactive	inactive	inactive	inactive	inactive	inactive		
O=C(Nc1ccccc1Br)N[C@@H]1CCN(c2ccc(C(F)(F)F)cn2)C1	14.8 µM (active)	18.7 µM (active)	16.6 µM (active)	18.7 µM (active)		inactive	23.5 µM (active)	inactive						inactive	inactive				
O=C(O)c1ccccc1C(=O)Nc1ccc(-c2ccccc2)cc1	inactive	inactive	inactive	inactive		inactive						inactive		inactive	inactive	inactive	inactive	inactive	
Cc1cnc(C(=O)O)c[n+]1[O-]	inactive	inactive	inactive	inactive	inactive	inactive	3.32 µM (active)	inactive				inactive			inactive	inactive	inactive		
Oc1ccc(C2CCN(c3ccnc4ccccc34)CC2)cc1O	8.33 µM (active)	11.8 µM (active)	7.43 µM (active)	7.43 µM (active)	16.6 µM (active)	18.7 µM (active)					18.7 µM (active)		18.7 µM (active)		18.7 µM (active)				16.6 µM (active)
COc1cccc(-c2cc(=O)c3ccccc3o2)c1N	5.26 µM (active)	3.72 µM (active)	2.35 µM (active)	1.66 µM (active)							7.43 µM (active)			inactive	0.332 µM (active)	5.9 µM (active)		inactive	
CNC(=O)c1ccc2cc(C3(O)CCn4cncc43)ccc2c1 (stereo unspecified)	inactive	inactive			inactive	inactive		inactive		inactive	inactive	inactive	inactive		inactive	inactive	inactive		inactive
COc1cccc2c1CCCC2CCCN1CCN(C2CCCCC2)CC1 (stereo unspecified)	18.7 µM (active)	23.5 µM (active)	16.6 µM (active)	18.7 µM (active)	23.5 µM (active)	16.6 µM (active)	14.8 µM (active)		20.9 µM (active)									16.6 µM (active)	20.9 µM (active)
CC[C@@]1(O)C[C@H](O[C@H]2C[C@H](N(C)C)[C@H](O[C@H]3C[C@H](O)[C@H](O[C@H]4CCC(=O)[C@H](C)O4)[C@H](C)O3)[C@H](C)O2)c2c(cc3c(c2O)C(=O)c2c(O)cccc2C3=O)[C@@H]1C(=O)OC	0.132 µM (active)	0.332 µM (active)	0.0662 µM (active)	0.372 µM (active)	0.148 µM (active)			1.66 µM (active)			0.0743 µM (active)	0.833 µM (active)		0.296 µM (active)	0.264 µM (active)	0.209 µM (active)	1.05 µM (active)	inactive	0.296 µM (active)
CCOc1ccc(Nc2nc(-c3c(C)nc4ccccn34)cs2)cc1	0.0743 µM (active)	inactive	0.0026 µM (active)		0.0066 µM (active)	0.003 µM (active)	20.9 µM (active)				inactive		0.332 µM (active)		0.0526 µM (active)	0.0059 µM (active)			5.26 µM (active)
O=C1C[C@@H](c2ccc(O)cc2)Oc2cc(O)cc(O)c21	inactive	inactive		inactive		inactive	1.48 µM (active)	inactive	10.5 µM (active)	inactive		inactive		inactive	inactive	inactive	inactive		
CCOC(=O)O[C@]1(C(=O)OCCl)CC[C@@H]2[C@H]3CCC4=CC(=O)C=C[C@]4(C)[C@@H]3[C@@H](O)C[C@@]21C	inactive	inactive	inactive	0.526 µM (active)		inactive		inactive				inactive		inactive	inactive	inactive		inactive	
CCOC(=O)C1=C(N)Oc2ccc(Br)cc2C1C(C#N)C(=O)OCC (stereo unspecified)	20.9 µM (active)	23.5 µM (active)	18.7 µM (active)	20.9 µM (active)	18.7 µM (active)	18.7 µM (active)	20.9 µM (active)		16.6 µM (active)			16.6 µM (active)	14.8 µM (active)	18.7 µM (active)	20.9 µM (active)	23.5 µM (active)		18.7 µM (active)	20.9 µM (active)
CC(=O)OC1C(C)OC(Oc2c(-c3ccc(O)cc3)oc3cc(O)cc(O)c3c2=O)C(O)C1OC(C)=O (stereo unspecified)	inactive	inactive	9.35 µM (active)				2.96 µM (active)		20.9 µM (active)		11.8 µM (active)	inactive			inactive		inactive		
COc1ccc(-c2cc(=O)c3c(O)cc(O)cc3o2)cc1O	10.5 µM (active)	7.43 µM (active)	8.33 µM (active)	3.72 µM (active)		5.9 µM (active)	0.935 µM (active)	inactive	6.62 µM (active)	9.35 µM (active)	4.18 µM (active)		5.9 µM (active)		2.64 µM (active)	16.6 µM (active)			
c1ccc2c(Cc3c[nH]c4ccccc34)c[nH]c2c1	4.18 µM (active)	10.5 µM (active)	3.32 µM (active)	1.05 µM (active)	20.9 µM (active)	5.9 µM (active)	16.6 µM (active)		1.32 µM (active)		2.96 µM (active)	1.05 µM (active)		18.7 µM (active)	1.05 µM (active)	2.35 µM (active)			26.4 µM (active)
Cc1nc(N)sc1-c1ccnc(Nc2ccc(N3CCOCC3)cc2)n1	6.62 µM (active)	14.8 µM (active)	1.48 µM (active)	5.9 µM (active)	14.8 µM (active)	2.64 µM (active)		16.6 µM (active)	18.7 µM (active)		7.43 µM (active)	16.6 µM (active)		7.43 µM (active)	7.43 µM (active)	10.5 µM (active)	20.9 µM (active)		11.8 µM (active)
CN(C)Cc1cccc(N=C(c2ccccc2)c2c(O)[nH]c3cc(C(=O)N(C)C)ccc23)c1	5.9 µM (active)	1.87 µM (active)	18.7 µM (active)			16.6 µM (active)		inactive	16.6 µM (active)						18.7 µM (active)	4.69 µM (active)			
CC(=Cc1ccccc1)C=C1SC(=S)N(CC(=O)O)C1=O	inactive	inactive	inactive	inactive	inactive	inactive		inactive			inactive	inactive	inactive		inactive	inactive	inactive	0.59 µM (active)	
CN1[C@@H]2CCC[C@@H]1CC(NC(=O)c1nn(C)c3ccccc13)C2 (stereo partly specified)	inactive	inactive	inactive	inactive	inactive	inactive			inactive			inactive			inactive	inactive	inactive	inactive	
CC(C)C[C@H](CC(=O)O)C(=O)N[C@@H](Cc1c[nH]c2ccccc12)C(=O)N[C@@H](C)c1ccccc1	inactive	inactive		inactive		inactive			1.66 µM (active)		inactive	inactive	inactive		inactive		inactive		inactive
CON=C(C(=O)N[C@@H]1C(=O)N2C(C(=O)OCOC(=O)C(C)(C)C)=C(C=Cc3scnc3C)CS[C@H]12)c1csc(N)n1	18.7 µM (active)	inactive	18.7 µM (active)		inactive						inactive	inactive		inactive	20.9 µM (active)	18.7 µM (active)	inactive		
CC=C(C)C(=O)O[C@H]1C(C)=C[C@]23C(=O)[C@@H](C=C(CO)[C@@H](O)[C@]12O)[C@H]1[C@@H](C[C@H]3C)C1(C)C	3.72 µM (active)	18.7 µM (active)	0.0066 µM (active)			18.7 µM (active)	18.7 µM (active)					0.526 µM (active)				18.7 µM (active)		9.35 µM (active)	
CN(C)c1cc(NC(=O)CNC(C)(C)C)c(O)c2c1C[C@@H]1C[C@H]3[C@H](N(C)C)C(=O)C(C(N)=O)=C(O)[C@@]3(O)C(=O)C1=C2O	inactive	inactive	inactive		inactive	inactive	14.8 µM (active)	inactive	inactive			inactive		9.35 µM (active)	inactive	18.7 µM (active)	inactive	inactive	
COc1cc2ncnc(-n3nc(-c4ccccn4)nc3N)c2cc1OC	5.9 µM (active)	8.33 µM (active)	7.43 µM (active)	0.743 µM (active)	7.43 µM (active)	1.32 µM (active)	4.18 µM (active)	inactive	20.9 µM (active)		6.62 µM (active)	0.743 µM (active)	14.8 µM (active)		4.18 µM (active)	18.7 µM (active)	inactive		4.69 µM (active)
O=c1ccn([C@@H]2O[C@H](CO)[C@H](O)[C@H]2O)c(=O)[nH]1	inactive	inactive	inactive	inactive	11.8 µM (active)		8.33 µM (active)	inactive	23.5 µM (active)			inactive			7.43 µM (active)	inactive	14.8 µM (active)	inactive	inactive
